Consider 66 molecules from PubChem BioAssay AID651640 (Broad Institute, 2012).

Among all 350,000 compounds or so, about 6,000 (1.7%) were called active. About 5% were inconclusive and are not listed. The sample as a whole holds a higher share of actives than the screen did. Unmarked numbers belong to inactive results. No stated cut-off is given here; in the data, active means CPE inhibition above about 20% (passing the limit was not always enough); inconclusive means no clear call, values can overlap the other calls; tested in BHK-21 cells.

The assay can be described thus: inhibitors of DENV2 cytopathic effect, primary screen, cell-based, plate reader, single concentration (AID 651640).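 Further: 0% = median of neutral control wells and 100% = median of positive control wells.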 Particulars: DENV2-infected cells, cytopathic effect rescue, at 9.99 µM, active compounds read high.
For the molecule `COc1ccc(C#Cc2cnc3c(c2)C(=O)N([C@@H](C)CO)C[C@H](C)[C@@H](CN(C)C(C)=O)O3)cc1`, the CPE inhibition is 2.83%.
As to `C[C@H]1CN([C@@H](C)CO)C(=O)Cc2cc(NC(=O)Nc3cccc4ccccc34)ccc2O[C@@H]1CN(C)C`, the CPE inhibition is 25.6% (active).
`O=C(Cc1ccccn1)N1CC(=O)N2[C@H](C1)[C@@H](c1ccc(-c3ccccc3)cc1)[C@@H]2CO`: the CPE inhibition was 4.12%.
The value for `COc1ccc(NC(=O)N(C)C[C@@H]2Oc3c(NC(=O)Nc4cccc5ccccc45)cccc3C(=O)N([C@@H](C)CO)C[C@H]2C)cc1` was 23.2% (active).
Regarding `Cc1noc(C)c1S(=O)(=O)N(C)C[C@@H]1OCCCC[C@H](C)Oc2ccc(NC(=O)NC3CCCCC3)cc2C(=O)N([C@@H](C)CO)C[C@H]1C`, the CPE inhibition is -11.4%.
As for `NC1=NC[C@@H](Cc2ccc(O)cc2)N1CC1CCCCC1`, the CPE inhibition was 2.56%.
For the molecule `CC(C)NC(=O)N1[C@@H]2c3ccc(-c4ccc(F)cc4)c(=O)n3C[C@@H]2[C@@H](CO)[C@@H]1C(=O)N1CCOCC1`, the CPE inhibition was 69.3% (active).
The value for `Cc1noc(C)c1S(=O)(=O)Nc1ccc2c(c1)C(=O)N([C@@H](C)CO)C[C@H](C)[C@H](CN(C)CC1CCCCC1)OCCCC[C@H](C)O2` was -11.5%; that for `CCCNC(=O)C[C@@H]1CC[C@H]2[C@H](COc3ccc(NC(=O)c4ccc(Cl)cc4)cc3C(=O)N2C)O1` was -2.04%.
Consider `Cc1ccc(S(=O)(=O)N(C)C[C@@H]2OCCCC[C@@H](C)Oc3ccc(NS(=O)(=O)c4ccccc4)cc3C(=O)N([C@H](C)CO)C[C@@H]2C)cc1`, for which the CPE inhibition was 0.648%.
Regarding `C[C@H]1CN([C@@H](C)CO)C(=O)c2cc(C3=CCCC3)cnc2O[C@H]1CN(C)Cc1ccccc1C(=O)O`, the CPE inhibition was 10.8%.
As for `C[C@H](CO)N1C[C@H](C)[C@@H](CN(C)Cc2ccc(C(=O)O)cc2)OCCCC[C@H](C)Oc2ccc(NC(=O)c3ccccc3)cc2C1=O`, the CPE inhibition is -2.18%.
In the case of `O=C(C[C@@H]1CC[C@H]2[C@@H](COC[C@@H](O)CN2C(=O)c2ccc3c(c2)OCO3)O1)NC1Cc2ccccc2C1`, the CPE inhibition is 35.1% (active).
Under `COc1ccc(NC(=O)N(C)C[C@H]2OCCCC[C@@H](C)Oc3ccc(NC(=O)c4ccncc4)cc3C(=O)N([C@@H](C)CO)C[C@H]2C)cc1` stands 4.05%.
Under `C[C@@H]1CN([C@H](C)CO)C(=O)c2cc(C3=CCCCC3)cnc2O[C@@H]1CN(C)C(=O)c1ccc2c(c1)OCO2` stands -7.8%; under `Cc1ccc(S(=O)(=O)N(Cc2cccc([N+](=O)[O-])c2)C(=O)N2CCN(C)CC2)cc1`, 56.8% (active).
Regarding `C[C@@H]1CCCCO[C@@H](CN(C)C(=O)C2CCCCC2)[C@@H](C)CN([C@H](C)CO)C(=O)c2cc(NC(=O)c3ccccc3)ccc2O1`, the CPE inhibition was 17.1%.
The value for `COc1ccccc1-c1sc2ccccc2c1C#CC1(O)CCCCC1` was -3.75%; that for `COC(=O)[C@@]1(CCS(=O)(=O)c2ccccc2)N=C(c2ccc(OCCCO)cc2)O[C@H]1c1ccccc1N=[N+]=[N-]` was -1.34%; that for `COc1ccc2c3c([nH]c2c1)[C@H](CO)N(Cc1nccs1)CC31CCN(Cc2ccncc2)CC1` was 6.23%.
As to `O=C(Nc1ccc(C(F)(F)F)cc1)N[C@@H]1CC[C@H](CCNC(=O)c2ccccc2F)O[C@@H]1CO`, the CPE inhibition is 5.46%.
For the molecule `CN(C)CCCNC(=O)C[C@@H]1C=C[C@H](NC(=O)c2ccccc2F)[C@H](CO)O1`, the CPE inhibition was -4.33%.
The value for `C[C@H](CO)N1C[C@H](C)[C@@H](CN(C)S(=O)(=O)c2cn(C)cn2)OCCCC[C@H](C)Oc2ccc(NC(=O)Cc3ccccc3)cc2C1=O` was 123% (active).
Consider `O=C(N/N=C/c1ccccn1)c1ccc(S(=O)(=O)N2CCCCCC2)cc1`, for which the CPE inhibition is 0.844%.
The value for `Clc1cccc2c1C1CC2CCN1Cc1ccccc1` (stereo unspecified) was -7.07%.
The value for `Cc1cccc(NC(=O)COC(=O)CCc2ccccc2)c1C` was 0.193%.
Under `Cc1ccc(C(=O)N2CCN(S(=O)(=O)N3CCOCC3)CC2)cc1` stands -4.28%; under `CC(C)C[C@H](NC(=O)CC1CCCC1)C(=O)N1CCC[C@H]1C(=O)NCc1ccccc1`, -0.111%; under `C=C1C(=O)[C@]23C[C@H]1CCC2[C@@]1(C)C(C[C@@H]3O)[C@](C)(C(=O)O)CC[C@@H]1O` (stereo partly specified), 74.8% (active).
On to `C[C@H](O)C#Cc1ccc([C@@H]2[C@@H](CO)N3CCCCN(C(=O)c4ccncc4)C[C@@H]23)cc1`, for which the CPE inhibition was -16.7%.
Turning to `CC(=O)c1c(N2CCN(c3ccc(F)cc3)CC2)nc(=S)n(-c2ccccc2)c1C`, the CPE inhibition is 46.2% (active).
The value for `COc1cccc(C#Cc2cnc3c(c2)C(=O)N([C@H](C)CO)C[C@@H](C)[C@@H](CN(C)C(=O)C2CCC2)O3)c1` was -2.93%; that for `COCC(=O)Nc1ccc2c(c1)[C@@H]1C[C@H](CC(=O)NCc3ccc(Cl)cc3)O[C@H](CO)[C@@H]1O2` was 2.48%.
Under `C[C@@H]1CN([C@@H](C)CO)S(=O)(=O)c2ccc(Br)cc2O[C@@H]1CN(C)C(=O)CN(C)C` stands 2.66%; under `CCCc1nc2ccccc2n1C(C)C(=O)NC(C)(C)C` (stereo unspecified), 34.6% (active).
Under `C[C@@H]1CN([C@@H](C)CO)C(=O)c2cc(C3=CCCC3)cnc2O[C@H]1CN(C)C(=O)c1ccccn1` stands 1.01%; under `Cc1ccccc1-c1ccc2c(c1)O[C@@H](CN(C)Cc1ccncc1)[C@@H](C)CN([C@H](C)CO)S2(=O)=O`, 7.62%.
Take `CCOc1ccc(/C=C/C(=O)N(CC)CC(=O)NCc2cccs2)cc1OC`: the CPE inhibition is 67.5% (active).
On to `COc1ccc(CN2[C@@H](CO)[C@@H]3c4ccccc4N(C(=O)Nc4ccccc4)C[C@@H]32)cc1`, for which the CPE inhibition is -9.93%.
Under `C[C@@H]1CCCCO[C@@H](CN(C)C(=O)CCCN(C)C)[C@H](C)CN([C@@H](C)CO)C(=O)c2cc(NC(=O)Nc3ccccc3)ccc2O1` stands -0.42%; under `O=C(c1ccncc1)N1CC[C@@H]2[C@H]1c1cc(Br)ccc1N[C@@H]2CO`, -10.3%; under `Cc1noc(C)c1S(=O)(=O)Nc1ccc2c(c1)CC(=O)N([C@@H](C)CO)C[C@@H](C)[C@@H](CN(C)C(=O)Nc1ccc(C(F)(F)F)cc1)O2`, 46.5% (active).
Take `CCC(CO)Oc1cc(NCc2ccccc2)c2ncn(C3CCCC3)c2c1` (stereo unspecified): the CPE inhibition was 64.4% (active).
The value for `C[C@@H]1CN([C@H](C)CO)C(=O)c2cc(NC(=O)c3ccncc3)ccc2O[C@H]1CN(C)Cc1ccc(Oc2ccccc2)cc1` was -0.0445%; that for `C[C@H]1CN([C@@H](C)CO)C(=O)c2cccc(NC(=O)C3CCOCC3)c2O[C@H]1CN(C)S(C)(=O)=O` was 12.7%; that for `CC(C)NC(=O)Nc1cccc2c1O[C@H](CN(C)Cc1ccccc1)[C@H](C)CN([C@H](C)CO)C2=O` was 1.48%.
On to `Cc1ccc(-c2ccc([C@H]3[C@H](CO)N4CCCCN(Cc5cncnc5)C[C@@H]34)cc2)cc1`, for which the CPE inhibition is -2.12%.
Take `CCCNC(=O)N1C[C@H](C)[C@H](OC)CN(C)C(=O)c2cc(NC(=O)CC)ccc2OC[C@H]1C`: the CPE inhibition was -0.559%.
Under `COc1ccc(-c2cn(CC[C@H]3CC[C@@H](NC(=O)CCN4CCCCC4)[C@H](CO)O3)nn2)cc1` stands -5.26%; under `COc1ccc(NC(=O)Nc2ccc3c(c2)C(=O)N([C@@H](C)CO)C[C@@H](C)[C@@H](CN(C)Cc2ccncc2)OCCCC[C@@H](C)O3)cc1`, -9.1%; under `Cc1ccc(S(=O)(=O)N[C@H]2CC[C@H](CC(=O)NCc3ccccc3F)O[C@@H]2CO)cc1`, 23.7% (active).
The value for `C[C@H](O)C#Cc1cnc2c(c1)C(=O)N([C@H](C)CO)C[C@H](C)[C@@H](CN(C)C(=O)Nc1ccc(F)cc1)O2` was 8.69%.
Regarding `CC(C)(C)[S@](=O)N1Cc2cc(C(=O)N3CCCCC3)nc(-c3cccc(-c4ccccc4F)c3)c2[C@@H]1CCO`, the CPE inhibition was 1.74%.
As to `Cc1ccc(S(=O)(=O)N(C)C[C@@H]2OCCCC[C@H](C)Oc3ccc(NS(=O)(=O)c4cn(C)cn4)cc3C(=O)N([C@H](C)CO)C[C@@H]2C)cc1`, the CPE inhibition is -2.41%.
With `O=C(COc1ccccc1)Nc1ccc(C(=O)N2CCCC2)cc1`, the CPE inhibition was -2.25%.
Under `O=C(C[C@H]1CC[C@H](NC(=O)CCN2CCCCC2)[C@@H](CO)O1)Nc1ccccc1` stands -7.71%; under `CN(C)C(=O)c1cccc(-c2ccc(C3[C@H]4CNC[C@@H]3N4C(=O)Nc3ccccc3F)cc2)c1` (stereo partly specified), 23.3% (active); under `C[C@H](CO)N1C[C@H](C)[C@@H](CN(C)S(=O)(=O)c2ccccc2)Oc2ccc(NC(=O)Nc3ccc(F)cc3)cc2CC1=O`, 13.5%.
As to `COc1cccc(-c2ccc3c(c2)O[C@H](CN(C)C(=O)C2CCOCC2)[C@H](C)CN([C@H](C)CO)S3(=O)=O)c1`, the CPE inhibition is -2.8%.
Consider `CN(C)CC(=O)N1[C@@H](CO)[C@H](c2ccccc2)C12CN(C(=O)c1cccc(F)c1)C2`, for which the CPE inhibition is 49.2% (active).
Under `COc1ccc(/C=C/C(=O)c2c(O)cc(OC)cc2OC)cc1` stands -8.14%; under `COc1ccccc1-c1cn(CC[C@H]2CC[C@@H](NC(=O)CCN3CCCCC3)[C@@H](CO)O2)nn1`, -1.83%; under `CCCNC(=O)N1[C@H](C#N)[C@@H](c2ccccc2C2=CCCCC2)[C@@H]1CO`, -2.61%.
Under `O=C(C[C@H]1CC[C@@H]2[C@H](COC[C@H](O)CN2Cc2ccccc2F)O1)NC1CCC1` stands -4.44%; under `C[C@@H]1CN([C@@H](C)CO)S(=O)(=O)c2ccc(-c3ccccc3F)cc2O[C@H]1CN(C)Cc1cncnc1`, -7.02%; under `CN1c2ccc(-c3ccc(F)cc3)cc2[C@@H]2[C@@H](CCN2S(=O)(=O)c2ccc(F)cc2)[C@@H]1CO`, -22.1%.
